D2 ag-1: D2 dopamine receptor (human) agonism; HEK293 T-REx D2 cells, calcium flux agonist mode; activation, % at 2 µM; 0.53% of 340,000 active;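 active = activation over 3 SD above normal in the single-dose calcium agonist read, cut at about 30% in these data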
Target sequence (P14416 whole entry, looked up): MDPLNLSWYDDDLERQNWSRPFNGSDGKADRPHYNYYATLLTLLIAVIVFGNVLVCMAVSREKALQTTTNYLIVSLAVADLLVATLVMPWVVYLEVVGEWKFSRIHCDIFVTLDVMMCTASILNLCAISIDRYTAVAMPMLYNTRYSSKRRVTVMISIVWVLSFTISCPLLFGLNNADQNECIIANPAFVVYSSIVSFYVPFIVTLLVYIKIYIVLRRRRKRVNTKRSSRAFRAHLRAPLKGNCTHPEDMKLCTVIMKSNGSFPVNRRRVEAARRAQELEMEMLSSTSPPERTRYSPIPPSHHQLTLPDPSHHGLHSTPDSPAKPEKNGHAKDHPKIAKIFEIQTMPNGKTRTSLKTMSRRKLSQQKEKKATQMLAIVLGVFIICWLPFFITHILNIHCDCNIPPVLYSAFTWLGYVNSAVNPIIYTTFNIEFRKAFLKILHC
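Agonism scored from kinetic calcium signal (1 read/sec, 180 s) following compound pin transfer, after a 10 s baseline. Cells: HEK293 Trex line expressing inducible D2 receptor coupled to calcium, dye-loaded after overnight culture at 30 C.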
D2 PAM-1: human D2 receptor positive allosteric modulation. P14416. DiscoveRx D2 beta-arrestin cells, luminescence, 90 min; 100% = 57 uM dopamine signal. potentiation, % (test concentration not listed). 0.23% of 360,000 active. AID 624464; in the data active = potentiation above about 50%; inconclusive = mostly about 30% to 49%
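D2 cells co-treated with compound plus 50 nM dopamine (EC20) for 90 min at 37 deg C to detect potentiation. Beta-arrestin recruitment was read as enzyme-fragment luminescence after 1 h at ambient temperature. Full response was set by 57 uM dopamine.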
D2 antag: antagonizes the human D2 dopamine receptor; P14416; HEK293 TREx D2 cells, calcium flux, dopamine EC80; inhibition, % at 10 µM; 2% of 340,000 active; AID 485344; in the data active = inhibition above about 30%; inactive = below that, where a call was filed
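Dopamine at EC80 is the agonist stimulus; test compounds precede it by 180 s. Calcium flux read kinetically in a force-coupled, inducible HEK293 T-REx D2 cell line.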
D2 PAM-2: positive allosteric modulators of human D2 dopamine receptor | potentiation, % at 10 µM | 0.34% of 340,000 active | AID 485347 | HEK293 T-REx D2, calcium flux, EC20 dopamine potentiation;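 active = potentiation over 3 SD above the plate norm, cut at about 30% in these data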
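Calcium flux readout, no-wash dye, 1 read/s. Inducible HEK293 Trex D2 line, overnight 30 C. Compound alone 180 s (agonist flags), then EC20 dopamine, another 180 s to score potentiation.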
D2 ag-2: agonists of human D2 dopamine receptor (beta-arrestin) | DiscoveRx PathHunter D2 beta-arrestin, luminescence, 90 min; 100% = 57 uM dopamine signal | AID 624465 | 0.084% of 360,000 active | activation, % (no concentration beside the values); in the data active = activation above about 40%; inconclusive = between about 15% and that limit
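Agonist mode: compounds alone added to overnight-plated D2 PathHunter cells for 90 min at 37 C, with 57 uM final dopamine (EC100) defining full response. Beta-arrestin recruitment detected by chemiluminescent reagent, read after 1 h at ambient temperature.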
Each line names hits and unclear results; the compound was inactive in the other large screens; ! = not active in a repeat. Most compounds without a hit are left out; they make up all but 2.4% or so of the library.

c1ccc(CC2CCN(Cc3ccccn3)CC2)cc1	D2 antag 30.2
Cc1cccc(Nc2nc3c(c(=O)n(C)c(=O)n3C)n2Cc2ccccc2)c1	D2 PAM-2 45.6
CSCCC(NC(=O)c1ccco1)C(=O)N1CCCCCCC1 (stereo unspecified)	none
COc1ccc(C)cc1NC(=O)CN1C(=O)CSc2ccc(S(=O)(=O)N3CCCC3)cc21	none
Cc1cc(C(=O)COC(=O)c2ccc[nH]c2=O)c(C)n1C	none
OC(COCc1cccs1)CN1CCCCCC1 (stereo unspecified)	none
COc1cccc(CN(Cc2ccccc2F)S(=O)(=O)c2ccc(S(=O)(=O)NCc3ccccc3)cc2)c1	D2 antag 43
CC(CN1CCN(Cc2ccccc2)CC1)c1ccccc1 (stereo unspecified)	none
O=[N+]([O-])c1nn(-c2ccc3c(c2)OCCO3)n(O)c1=NC1CCCCC1	D2 PAM-1 117.7, D2 ag-2 inconclusive
O=C(CSc1ccccc1)Nc1ccc2c(c1)OCCO2	none
CN(C(=O)c1cccc(NC(=O)Cc2ccc(NC(=O)C3CCN(C(=O)c4ccccc4)CC3)cc2)c1)C1CCC1	none (no result: D2 ag-1, D2 antag, D2 PAM-2)
O=C(NCCc1ccccc1)c1ccc2c(c1)nc1n2CCOC1	none (no result: D2 PAM-1, D2 antag, D2 ag-2)
O=C1C2CCCN2C(c2ccccc2)N1c1nccs1 (stereo unspecified)	D2 antag 67
Cc1ccc(Cl)cc1N1CCN(CC(O)COCc2ccco2)CC1 (stereo unspecified)	D2 antag 97
COc1ccc(C(=O)Nc2cc(C(F)(F)F)ccc2-n2cnc3ccccc32)cc1	none
Cc1cc(C)n(C(=O)CNc2ccccc2Cl)n1	D2 antag 32
O=C(NC1CCN(Cc2ccccc2)CC1)C12CC3CC(CC(C3)C1)C2	D2 antag 32
Cc1oc(-c2ccccc2Cl)nc1CS(=O)(=O)CC(=O)NCc1ccc(F)cc1	none (no result: D2 PAM-1, D2 antag, D2 ag-2)
O=C(OCC(=O)N1CCCC1=O)c1ccc(O)cc1O	none
O=C(O)c1nn(CCOc2c(Cl)cccc2Cl)c(=O)c2ccccc12	D2 PAM-2 45
Cc1nn(-c2ccc(F)cc2)c(-n2cccc2)c1C(=O)NCCCN1CCN(c2ccccc2F)CC1	none (no result: D2 PAM-1, D2 antag, D2 ag-2)
CCOc1ccc(C(=O)NCC(c2cccs2)N(C)C)cc1OCC (stereo unspecified)	D2 antag 51
COc1cc([C@@H]2OC[C@@H]3[C@H]2CO[C@@H]3c2ccc3c(c2)OCO3)ccc1O	none (no result: D2 ag-1, D2 antag, D2 PAM-2)
COc1ccccc1C(=O)N1CCC(N2CCN(c3ccccc3OC)CC2)CC1	D2 antag 37.7
COc1cc(C)nc(SCC(N)=O)n1	D2 antag 32.5 (no result: D2 PAM-2)
Cn1c(=O)c2sccc2n(CC(=O)NCCC2=CCCCC2)c1=O	none
Cc1ccccc1OCC(O)Cn1c(=N)n(CCN2CCOCC2)c2ccccc21 (stereo unspecified)	D2 PAM-2 40
OCc1cn(-c2ccccc2)nc1-c1cc2ccccc2o1	D2 antag 45
COc1cc(OC)c(NS(=O)(=O)c2ccc3c(c2)CCCN3C(C)=O)cc1Cl	none (no result: D2 PAM-1, D2 antag, D2 ag-2)
COc1ccc(OC)c(S(=O)(=O)N2CCN(c3c(C)cccc3C)CC2)c1	D2 antag 36
O=C(Cn1c(-c2ccco2)nc2ccccc21)N1CCCCC1	D2 antag 46
COc1ccc(OC)c(CN2CCN(Cc3cc(=O)oc4cc(O)ccc34)CC2)c1	D2 antag 34
C=CCc1ccc(OCCCCN2CCC(C)CC2)c(OC)c1	none
O=C(COC(=O)c1cc[n+]([O-])cc1)Nc1ccc(SC(F)F)cc1	D2 antag 30.6
CCN1CCN(c2oc(-c3ccccc3)nc2S(=O)(=O)c2ccc(C)cc2)CC1	D2 antag 47
O=C(NCCN1CCOCC1)c1cc2sccc2n1Cc1ccc(F)cc1	D2 antag 38
CCOc1ccc(NC(=S)NCc2ccc3[nH]c(C)cc3c2)cc1	none
CCOC(=O)N1N=C(CC)CC1(O)C(F)(F)F (stereo unspecified)	D2 PAM-2 38
COc1ccc(CNc2nc(=S)[nH]c3cc(OC)c(OC)cc23)cc1	D2 antag 34
COc1ccc(/C=C2\N=C(SC)NC2=O)cc1	D2 PAM-2 31.5
Cc1ccccc1OCC(=O)N(Cc1ccc(N(C)C)cc1)CC1CCCO1 (stereo unspecified)	none (no result: D2 PAM-1, D2 antag, D2 ag-2)
